According to PubChem BioAssay (NCATS):
Inconclusive results are not listed. Values without a mark were called inactive. Activity calls are given as the source filed them. Calls come from the whole dose curve; as a rule, active = well fitted inhibition curve with a large enough effect; inconclusive = small, poorly fitted or top-dose-only effect; inactive = flat fitted curve, though single readings scatter.

target: Calcium and integrin-binding protein 1 (Homo sapiens) (UniProt Q99828); assay: Primary qHTS for Identification of Calcium Integrin Binding Protein 1 (CIB1) Competitor (AID 1508620); conditions: CIB1-GST / FITC-alphaIIb peptide fluorescence polarization; series mostly up to 114 µM; activity change, negative = inhibition: at the top concentration; for activity change, negative = inhibition: top concentration of the series differs between compounds
Outline: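 Fluorescence polarization competition: GST-tagged CIB1 (1 uM final) preincubated with compound 15 min at room temperature, then FITC-labelled alphaIIb peptide (100 nM final) added. After 15 min at room temperature, polarization read at Ex 480/Em 540.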
% is set by controls: 0 for no effect and ±100 for the full control effect; potency is the fitted concentration of half-maximal effect.

Sequence of Calcium and integrin-binding protein 1 (Homo sapiens) (Q99828 whole entry, looked up): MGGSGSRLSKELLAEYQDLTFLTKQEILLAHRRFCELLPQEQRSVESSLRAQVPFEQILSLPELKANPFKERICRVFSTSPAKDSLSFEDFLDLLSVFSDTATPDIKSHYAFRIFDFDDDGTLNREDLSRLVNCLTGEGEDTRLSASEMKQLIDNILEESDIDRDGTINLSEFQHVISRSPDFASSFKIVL

Point of comparison: Clc1ncoc1-c1c[nH]c2ccccc12, “activity change, negative = inhibition” value -0.863%. Against it:
- COCCNCc1ccc(-c2cc3nccc(Oc4ccc(NC(=O)C5(C(=O)Nc6ccc(F)cc6)CC5)cc4F)c3s2)nc1 — higher, 61.1%
- CCCNCCc1ccc(NS(=O)(=O)c2ccc(OC(F)(F)F)cc2)cc1 — higher, 1.35%
- C=CC(C)(O)CC[C@@H]1[C@@]2(C)CCCC(C)(C)C2CC[C@@]1(C)O (stereo partly drawn) — lower, -5.82%
- COC(=O)c1cc(Br)cnc1N1CCC(NC2CCCCC2)C(O)C1 (stereo not drawn) — higher, 1.79%
- COc1ccc(OC)c(-c2ccc(NC(=O)c3ccncc3F)cc2)c1 — higher, 0.805%
- Nc1nc2c(cnn2CCCc2ccc(O)cc2)c2nc(-c3ccco3)nn12 — lower, -11.1%
- NS(=O)(=O)c1ccc(N2CCN(CC[C@@H]3OCCc4ccccc43)CC2)cc1 — lower, -5.76%
- CCOc1ccc(S(=O)(=O)N2CCCCCC2)c2ccccc12 — higher, 5.18%
- O=c1cc(N2CCN(c3cccc(C(F)(F)F)c3)CC2)[nH]c(=O)n1C1CCCCC1 — lower, -7.11%
- CC(=O)N1CCN(CCOc2ccc(C3CCN(C4=Nn5c(nnc5C(F)(F)F)CC4)CC3)cc2)CC1 — higher, 1.3%
- COc1ccccc1N1CCN(c2ncnc3n[nH]c(Br)c23)CC1 — higher, 3.68%
- Cc1noc(C)c1-c1cc(O)cc(C(O)c2ccccc2)c1 (stereo not drawn) — higher, 3.28%
- Cc1cc(-c2ncc(-c3cccnc3)cc2/C=C/c2ccccc2)cnc1-c1cccnc1 — higher, -0.212%
- Cc1csc2c(N[C@@H](C)CN3CCN(S(=O)(=O)c4ccc(Cl)c(Cl)c4)CC3)ncnc12 — lower, -9.52%
- Cn1nc(C(C)(C)C)cc1C(=O)N[C@@H](Cc1cccc(Cl)c1)C(=O)NCC#N — higher, 0.38%
- N#Cc1cc(C2=Nc3ccc(Br)cc3NC(=O)C2)ccn1 — higher, 4.46%
- CN(C)C(=O)C(=O)c1cn(C)c2cc(Cl)c(C(=O)N3CCC(Cc4ccc(F)cc4)CC3)cc12 — lower, -5.88%
- CCCCNc1ncc2c(-c3ccc(S(=O)(=O)N4CCOCC4)cc3)nn(C3CCC(O)CC3)c2n1 (stereo not drawn) — higher, 0.0098%
- NC(=O)CCCSc1nc(N)nc(-c2c(Cl)cc3c4c(cccc24)COC3)n1 — lower, -1.09%
- O=C(CNC(=O)c1cccc(C(F)(F)F)c1)N[C@@H]1CCN(Cc2ccc(Cl)cc2)C1 — higher, 2.37%
- COC1CCN(c2cccc(-c3cc(NC(C)=O)nc(-n4nc(C)cc4C)n3)n2)CC1 — lower, -10.8%
- Fc1ccc(-c2nc(C3CCNCC3)sc2-c2ccnc(NC3CC3)n2)cc1 — higher, 5.92%
- COc1cc2nc(N3CCN(C(=O)COc4c(OC)cccc4C(C)C)CC3)nc(N)c2cc1OC — higher, 6.68%
- CC(C)(C)c1ccc(C(=O)Nc2cc(Cl)c(Br)cc2C(=O)O)cc1 — lower, -7.98%
- CCN(CC)CCCCCCNc1cc(OC)cc2c(C)ccnc12 — lower, -6.72%
- COc1cc(NC(=O)c2cccc(-n3cc(NC(=O)Nc4cccc(C)c4)cn3)c2)cc(OC)c1OC — higher, 1.83%
- CNC(=O)[C@@H](c1ccccc1)N1CCc2cc(OC)c(OC)cc2[C@@H]1CCc1ccc(C(F)(F)F)cc1 — lower, -5.72%
- CNc1nc(NCc2ccc(NS(C)(=O)=O)cc2Cl)cc(-c2ccccn2)n1 — higher, -0.61%
- CC1=C(c2ccc(NC(=O)c3c(F)cccc3F)cc2)CN(c2nccs2)CC1 — higher, 9.74%

C[C@@H]1C[C@H]2O[C@@]3(O[C@@H]2C(C)(C)O)C(O)[C@@]2(C)C4CCC5C(C)(C)[C@@H](O[C@H]6OC[C@H](O)[C@@H](O)[C@@H]6O)CC[C@@]56C[C@@]46CC[C@]2(C)C13 (stereo partly drawn) was tested, and the “activity change, negative = inhibition” value was 0.962% [at 30.2 µM].

O=C(Nc1cccnn1)N1CCN(c2nccc(-c3ccc(F)c(F)c3)n2)CC1 was tested, and the “activity change, negative = inhibition” value was -5.74% [at 228 µM].

Point of comparison: COC1CC(=O)C23C(=O)NC(CC(C)C)C2C(C)C(C)=CC3/C=C(\C)CCCC1O (stereo not drawn), “activity change, negative = inhibition” value -2.61% [at 57.7 µM]. Against it:
- C/C=C(\C)C(=O)OC1C[C@@]2(COC(C)=O)O[C@H]2/C=C\[C@@]2(C)O[C@@H]2[C@H]2OC(=O)C(COC(C)=O)=C12 (stereo partly drawn) — higher, 8.92% [at 57.7 µM]
- CC1(C)CC[C@]2(C(=O)O)CC[C@]3(C)C(=CCC4[C@@]5(C)C[C@@H](O)[C@H](O)[C@@](C)(CO)C5CC[C@]43C)[C@@H]2[C@@H]1O (stereo partly drawn) — higher, 2.84% [at 57.7 µM]
- O=C1C[C@]23C=CCN4CCC5c6cc7c(cc6N1[C@@]5(CC2)C43)OCO7 (stereo partly drawn) — lower, -4.67% [at 57.7 µM]
- C=C1C(=O)OC2/C=C(\COC(C)=O)CC/C=C(\C=O)CC(OC(=O)CC(C)C)C12 (stereo not drawn) — higher, 0.72% [at 57.7 µM]

For CC1CCCC[C@H]2C(=O)C=C[C@H](O)[C@@H]2CC(=O)O1 (stereo partly drawn), the Potency was 28.2 µM (active).
